# Rows were chosen to be rich in hits. Some 1.6% of all compounds tested hit in one or more screens of this group.
# eIF4H inh = inhibitors of RNA binding by human eIF4H; inhibition, % at 35 µM; 0.94% of 290,000 active; eIF4H fluorescence polarization binding assay; Q15056; AID 2012;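 also: calls also rest on retests at 20 µM and on dose response follow-up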
# PABP polyA inh = PABP-poly(A) binding inhibition | calls only at 35 µM | PABP-poly(A) RNA binding, fluorescence polarization | 1% of 290,000 active | P11940 | AID 2014;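 also: calls also rest on retests at 20 µM and on dose response follow-up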
# Target sequence (P11940 whole entry, looked up): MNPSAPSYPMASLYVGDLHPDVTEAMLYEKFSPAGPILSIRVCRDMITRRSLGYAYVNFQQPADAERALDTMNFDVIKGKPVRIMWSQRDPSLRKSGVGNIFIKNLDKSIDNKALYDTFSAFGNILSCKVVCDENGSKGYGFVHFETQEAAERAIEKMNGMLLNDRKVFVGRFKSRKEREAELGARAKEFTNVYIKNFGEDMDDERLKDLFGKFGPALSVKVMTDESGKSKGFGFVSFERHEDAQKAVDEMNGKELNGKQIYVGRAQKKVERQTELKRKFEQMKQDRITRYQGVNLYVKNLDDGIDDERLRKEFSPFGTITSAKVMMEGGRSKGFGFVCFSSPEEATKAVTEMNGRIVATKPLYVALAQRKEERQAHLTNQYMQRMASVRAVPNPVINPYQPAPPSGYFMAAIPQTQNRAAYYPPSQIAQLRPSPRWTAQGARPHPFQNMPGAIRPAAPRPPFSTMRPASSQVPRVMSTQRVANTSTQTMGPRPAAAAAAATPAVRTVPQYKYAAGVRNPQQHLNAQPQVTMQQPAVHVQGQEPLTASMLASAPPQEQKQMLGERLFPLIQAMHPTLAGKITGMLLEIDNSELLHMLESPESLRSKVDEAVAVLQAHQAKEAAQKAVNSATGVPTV
# eIF4E-4G inh = blocks eIF4E binding to eIF4G. TR-FRET eIF4E-eIF4GI(517-606) binding, 2 h. inhibition, % at 21.7 µM. 0.37% of 220,000 active;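 active = inhibition above about 30%, limit read from the data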;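 also: 0% = full FRET control wells and 100% = background wells lacking eIF4GI fragment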
# PERK inh = blocks human PERK kinase; Q9NZJ5; CHO PERK-DD fusion, SEAP luminescence translation reporter; inhibition, % at 5.6 µM; 0.17% of 220,000 active;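 active = inhibition above the mean inhibition of all tested compounds plus 3 SD, set separately per screening campaign, cut at about 2.9% in these data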;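 also: PERK kinase domain activated by AP20187 dimerizer at 100 nM; 0% = DMSO with dimerizer and 100% = rapamycin at 8.4 µM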
# MLLE-PAM2 inh = inhibitors of microRNA-mediated deadenylation, human PABP1 MLLE binding; P11940; GST-MLLE / FITC-PAM2 fluorescence polarization; inhibition, % at 20 µM; 0.36% of 360,000 active; in the data active = inhibition above about 35%, passing the limit was not always enough;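 also: plate controls were DMSO wells with GST-MLLE for no effect and wells lacking GST-MLLE protein for full effect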
# The depositor's hits bear a star; i = inactive; ? = inconclusive; · = no result given; + = active, no number; [ ] = another dose, or the depositor's remark. Unless noted, no rule for the calls is given here.
SMILES,eIF4H inh,PABP polyA inh,eIF4E-4G inh,PERK inh,MLLE-PAM2 inh
CCOC(=O)c1ccc(S(=O)(=O)N2CCN(CCc3ccncc3)CC2)cc1,·,·,·,·,-5.2
Cc1ccc(C(=O)N2CCN(S(=O)(=O)c3ccccc3[N+](=O)[O-])C2)cc1,-6.0,i,0.2,0.4,-3.0
Cc1cc(C)cc(C(=O)Nn2cnnc2)c1,1.0,i,·,·,-1.6
COC(=O)C1=C(C)NC(=O)C1(NC(=O)c1cccnc1)C(F)(F)F (centres undefined),-2.2,i,0.9,1.9,2.0
CCN(CC)c1ccc(NC(=O)CCS(=O)(=O)c2ccc(Br)cc2)c(C)c1,93.3*,+,·,·,-9.8
O=C1C(Cl)=C(NCCc2ccccc2)C(=O)N1CCc1ccccc1,8.1,i,·,0.0,-6.4
COC(=O)C1=C(O)/C(=C\c2ccc(CNC(=O)C(=O)Nc3ccc(C)cc3)o2)N=C1C,?,?,1.4,0.2,-10.1
CCOc1ccc(-n2ccc(=O)c(C(=O)Nc3ccc(S(=O)(=O)Nc4nccs4)cc3)n2)cc1,33.5,i,·,·,9.5
Cc1ccsc1/C=C1/CN(C)Cc2c1nc1ccccc1c2C(=O)O,27.3,i,2.7,1.1,9.5
O=c1oc2ccc3ccccc3c2cc1-c1nnc(-c2ccccc2)o1,10.7,i,-44.4,0.9,0.0
COc1ccc(CC(=O)NCC(=O)N/N=C(/C)c2ccco2)cc1,-1.6,i,3.4,0.1,8.7
CCOC(=O)[C@@H]1[C@H]2COc3cc(OC)ccc3[C@@H]2N2C(=O)N(c3ccccc3)C(=O)[C@]12C,·,·,·,·,-6.7
Cc1cccc(C(=O)NC(C)C(c2cccs2)N2CCOCC2)c1 (centres undefined),-6.7,i,96.8*,-2.0,-6.6
Cc1cc(Oc2ccc(N)cn2)ccc1Cl,?,+,-2.1,1.0,-80.1
O=C(/C=C/c1ccco1)Nc1cc(Cl)ccc1C(=O)O,89.2*,+,1.2,1.1,0.2
Cc1cc(C)n2nc(SCc3cc(=O)oc4ccc5ccccc5c34)nc2n1,28.6,i,-16.6,-0.1,40.2*
O=C(c1ccc(Cl)cc1)n1c(NCc2ccccc2)n[nH]c1=S,1.1,i,-0.1,0.3,-47.2
COc1ccc2nc(NC(=S)N(C)C)sc2c1,12.4,i,41.0*[fluorescence artefact?],-1.3,-38.0
Nc1nnc(SCc2ccccc2Cl)s1,7.2*,+,77.2*,1.5,1.1
CC1(C)CC(=O)C=C(c2ccc(COC(=O)C3CC3)cc2)C1=O,·,·,·,·,-9.4
Cc1ccc(NC(=S)C2=C(O)c3ccccc3N(C)S2(=O)=O)cc1,-7.2,i,·,0.9,40.0*
O=C(OCC(=O)C12CC3CC(CC(C3)C1)C2)c1ccc(O)cc1,·,·,·,·,3.6
CCc1cc2c(=O)nc3n(c2s1)Cc1ccccc1/C3=C(/O)c1ccc(F)cc1,70.8*,+,-6.7,0.6,11.6
O=c1ccc(-c2ccc(S(=O)(=O)Nc3cccc([N+](=O)[O-])c3)s2)n[nH]1,0.6,i,·,·,-4.4
Cn1c(=N)c(S(=O)(=O)c2ccc(Cl)cc2)cc2c(=O)n3ccccc3nc21,·,·,·,0.8,·
SMILES,eIF4H inh,PABP polyA inh,eIF4E-4G inh,PERK inh,MLLE-PAM2 inh
CN(Cc1c(C(=O)N/N=C/c2cc(F)ccc2F)nnn1-c1nonc1N)C1CCCCC1,-11.8,i,·,·,0.9
O=c1[nH]c2cc3c(cc2cc1CN(Cc1ccccc1)Cc1nnnn1Cc1ccco1)OCCO3,39.3,i,-1.6,-0.4,-34.5
COc1ccccc1-c1cccc([C@@H]2C[C@H]3[C@H](CON3C)CN2S(=O)(=O)c2ccccc2C)c1,·,·,·,·,0.1
COc1ccccc1S(=O)(=O)N(C)C[C@@H]1OCc2cnnn2CCCC(=O)N([C@@H](C)CO)C[C@H]1C,·,·,·,·,8.6
COc1ccc(NC(=O)CSc2nnc(-c3ccccc3C)n2N)cc1,0.3,i,1.1,1.1,37.2*
Cc1ccc(-c2nc(CS(=O)(=O)CC(=O)Nc3cc(F)ccc3F)c(C)o2)cc1,-3.1,i,·,·,-2.7
O=c1cc(-c2ccc(O)cc2)oc2c(O)c(O)c(O)c(O)c12,90.6*,+,-2.2,0.8,-29.2
CC(C)C1OC2c3cccc4cccc(c34)C2N1c1ccccc1 (centres undefined),105.4,i,-1.2,0.9,43.9*
CC(/C=N\NC(=O)CN1CCN(S(=O)(=O)c2ccc(C)cc2)CC1)=C\c1ccccc1,-15.9,i,32.5*[fluorescence artefact?],-0.3,-11.0
O=C(Cc1cccc(NC(=O)C2CCN(C(=O)C3CCCCC3)CC2)c1)Nc1cccc(C(=O)N2CCCCC2)c1,·,·,·,·,6.1
CCN(CC)c1nc2cc(OC)ccc2cc1C#N,?,+,16.8,0.0,-8.9
CC(C)(C)NC(=O)C(c1cccs1)N(CC1CCCO1)C(=O)c1ccc(-c2ccccc2)[nH]1 (centres undefined),+,i,-1.1,-0.8,1.1
COC(=O)c1ccccc1NC(=O)CSc1nc(O)c(-c2ccccc2)c(=O)[nH]1,16.0,i,4.7,1.8,1.5
C=C(C)C(=O)N1CC2(CC(c3cccc(NC(=O)/C=C\C=C/C)c3)=NO2)C[C@H]1C(N)=O (some centres undefined),-8.9,i,-1.1,·,16.9
Cc1ccc(NC2Sc3ccccc3NC2=O)cc1Cl (centres undefined),-8.1,i,4.2,0.2,7.0
O=C1NC(=O)[C@@H]2C3c4ccccc4C=CN3[C@H](C(=O)c3cccs3)[C@H]12 (some centres undefined),125.6*,+,-14.8,0.4,·
COC1=C/C(=C/c2c(O)c(C#N)c3ccccn23)C=CC1=O,67.9,+,-3.8,0.1,-33.3
COc1ccc(OC)c(NC(=O)CSC2=NCCS2)c1,1.6,i,-0.8,0.0,39.6*
COc1ccc(-c2nc(-c3ccc(Br)cc3)no2)c(OC)c1,-8.7,i,31.7*,0.4,-2.5
CCCCOc1ccc(C(=O)N2CCN(c3ncccn3)CC2)cc1,-7.6,i,·,·,3.2
O=c1c2ccccc2sn1-c1ccccc1,-3.9,i,53.8*,0.2,45.8*
Cc1cc(C(=O)COC(=O)c2ccc(Br)o2)c(C)n1Cc1ccco1,4.7,i,2.1,0.6,·
Cc1cccc(C(=O)N[C@H](C(=O)OCc2cc(=O)n3c(n2)sc2ccccc23)C(C)C)c1,85.4*,+,15.4,0.0,-6.5
Cc1ccc(NC(=O)CSc2nnc(-c3ccccn3)n2N)c(Br)c1,-3.8,i,-5.3,-1.9,-2.3
CCCCc1c(CCC)c(=N)c2ccccc2n1C,1.6,+,-1.2,-0.5,-106.7
Cc1coc2c1C(=O)C(=O)c1c-2ccc2c(C)cccc12,78.4*,+,-4.3,·,-0.8
C[n+]1cccc2ccc3c(c21)OC(N)=C(C#N)C3c1ccccc1 (centres undefined),12.1,i,94.4*,0.7,-106.8
Cc1cc(CSc2ccccc2)ccc1NC(=O)c1cccc([N+](=O)[O-])c1,-4.5,i,71.6*[fluorescence artefact?],0.6,-3.5
CC(CNC(=O)c1ccc(OC2CCN(Cc3ccccn3)CC2)cc1)c1ccccc1 (centres undefined),-8.6,i,·,·,-4.0
CCc1ccc(CN(C)C(=O)C2CCC(=O)N(CCc3ccc(OC)cc3)C2)nc1 (centres undefined),2.9,i,·,·,10.8
